This is part of a sample that, as a whole, favours compounds with a hit. Of some 83,000 tested, about 20% had one in any assay.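 Cell lines were cultured in 96-well plates, exposed to a single compound concentration, and assessed for percent growth 48 hours later.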 Unmarked numbers belong to inactive results. The source made the active and inactive calls.
tested on: SK-MEL-2 melanoma; test: NCI-60 one-dose screen, 48 h (100 = growth as untreated, 0 = no growth, -100 = all killed); details: 10 µM unless noted
Experimental: Growth inhibition of the SK-MEL-2 human tumor cell line is measured as a screen for anti-cancer activity. Cells are grown in 96 well plates and exposed to the test compound for 48 hours. Compounds are tested at a single concentration, which is 10^-5 M for most compounds. The reported endpoint is percent growth (GI% or GIPRCNT), where numbers from 0 - 100% represent growth inhibition, and numbers from -100% - 0 represent cell death. For example, a value of 40 represents 60% growth inhibition. A value of 0 means no net growth occurred over the course of the experiment. A value of -40 indicates 40% of cells at the beginning of the experiment died by the end of the experiment. A value of -100 means all cells are dead at the end of the experiment.
NCI-60 Human Tumor Cell Lines Screen was performed using the standard one-dose NCI protocol, which is described in more detail at https://dtp.cancer.gov/discovery_development/nci-60/default.htm.
Compounds with GIPRCNT values below 10 were considered active. Activity score was based on GIPRCNT using the following formula: […]
Score is 0 for GIPRCNT values of 100 or above, 50 for GIPRCNT values of 0, and 100 for GIPRCNT values of -100.

Structure (SMILES)	growth
CCCn1cnc2c(c1=N)C(c1ccc(F)cc1)c1sc3c(CC)cccc3c1O2 (stereo not given)	49.4%
COc1ccc(-c2nc3ccc(-c4nnc(SCC(=O)Nc5ccc(C(=O)/C=C/c6ccc(Cl)cc6)cc5)o4)cc3[nH]2)cc1	111%
Oc1cccc2ccc(-c3nnc(SCc4ccc(O)c5ncccc45)n3-c3ccccc3)nc12	25.5%
NS(=O)(=O)c1ccc(Nc2nc(N/N=C/CCc3ccccc3)nc(Nc3ccccc3)n2)cc1	105%
COC(=O)C1(C)CCC[C@]2(C)[C@H]3C[C@H]4C(C(C)C)=C[C@]3(CC[C@@H]12)[C@H]1[C@@H]4[C@@H](OC(=O)c2ccco2)CC[C@@H]1OC(=O)c1ccco1 (stereo not given in full)	107%
Cc1occc1-c1nc2s/c(=C/c3ccc(-c4cc(C(F)(F)F)ccc4Cl)o3)c(=O)n2n1	109%
C=C1CC[C@@H]2[C@]3(C)COC(c4ccccc4)O[C@@H]3CC[C@@]2(C)[C@@H]1C/C=C1/C(=O)OC[C@H]1O (stereo not given in full)	93.3%
COc1cc(-c2nc3sccn3c2-c2ccnc(S(C)(=O)=O)n2)ccc1F	96%
COC(=O)/C=C/c1c(C2(C)NC(=O)c3ccccc3N2)c(=O)oc2ccc(Cl)cc12 (stereo not given)	93.7%
c1ccc(C(c2nc3ncncc3[nH]2)N2CSc3nc4ncncc4n3C2)cc1 (stereo not given)	70.5%
C#C[C@]1(O)CC[C@H]2[C@@H]3CC=C4c5sc(-c6ccc7c(c6)OCO7)nc5CC[C@]4(C)[C@H]3CC[C@@]21C	28.9%
NC/C(=C/F)COc1ccc2nc(NCc3cccnc3)oc2c1	105%
O=C(O)c1ccc(-n2cc(CNc3cc(F)c(F)c(F)c3)c(-c3cccc(F)c3)n2)cc1	79.6%
CCCn1cnc2c(c1=N)C(c1ccc(Cl)cc1)c1sc3c(CC)cccc3c1O2 (stereo not given)	22.5%
COc1cc(-c2nc(SCCC(C)C)nc(NNC(=O)c3ccncc3)c2C#N)cc(OC)c1OC	101%
Cc1ccc(-c2nn(-c3ccccc3)cc2/C=C/C(=O)c2ccc(NC(=O)CCCCCCC(=O)NO)cc2)cc1	88.2%
N#Cc1cccc(CN2CCC3=C(C2)C(=O)N(Cc2ccc(Cl)cc2)C2=NCCCN23)c1	26.4%
CCc1cccc2c3c(sc12)C(c1ccc(OC)cc1)C(C#N)=C(/N=C/c1ccc(Cl)cc1)O3 (stereo not given)	-27.5% (active)
Cc1ccc(-n2cc(/C=C/C(=O)c3ccc(O)cc3)c(-c3ccc(S(C)(=O)=O)cc3)n2)cc1	101%
O=C(NNc1nc2cc(F)ccc2n2c(CN3CC4CNCC4C3)ccc12)c1cnccn1 (stereo not given)	30.9%

Structure (SMILES)	growth
CN1c2ccccc2Sc2cc(C=C(C#N)C#N)ccc21	101%
CC1=N[C@@H]2CN(C(=O)OC(C)(C)C)C[C@@H]2n2c1cc1ccccc1c2=O	102%
CCC1=Cc2cc(OC)ccc2OC12C=Cc1cc(OC)ccc1O2 (stereo not given)	52.5%
CCCCCCCn1cc2c(N[C@H](C)c3ccccc3)ncnc2n1	123%
Cc1ccc(-c2cc3nc(C(Cl)Cl)nc(C)n3n2)cc1	110%
CC/C(=C/c1c(O)cccc1OC)c1ccc2c(OC)cccc2[o+]1	107%
CCOP(=O)(OCC)OC[C@]12CCC(C)(C)C=C1[C@H]1CC[C@@H]3[C@@]4(C)CC[C@H](OP(=O)(OCC)OCC)C(C)(C)[C@@H]4CC[C@@]3(C)[C@]1(C)CC2	-60.9% (active)
CC1(C)CC[C@]2(C(=O)N3CCOCC3)CC[C@]3(C)C(=CC[C@@H]4[C@@]5(C)C/C(=C/c6ccccn6)C(=O)C(C)(C)[C@@H]5CC[C@]43C)[C@@H]2C1	82.9%
CCc1cccc2c3c(sc12)C(c1ccc(Cl)cc1)C(C#N)=C(/N=C/c1ccc(Cl)cc1)O3 (stereo not given)	31%
CCc1cccc(NC(=O)CNc2cc(S(=O)(=O)N(C)C)cc(C)c2C)c1	102%
COc1ccc(COc2ccc(/C=C3\C(=O)Nc4ccccc43)cc2OC)cc1	108%
COc1cc(Cn2cc3c(c2)-c2onc(CN4CCOCC4)c2CC3)cc(OC)c1OC	104%
COc1cc2nc(Cl)nc(Nc3cccc(C4=Nc5c(N)nc(N)nc5NC(c5ccc(Cl)cc5)C4)c3)c2cc1OC (stereo not given)	76.9%
N#Cc1c(-c2cccs2)cc(-c2cnccn2)nc1SCC(=O)c1ccc(F)cc1	102%
O=C1Nc2ccccc2/C1=C/c1ccc(CO)n1-c1ccc(Cl)cc1	47.7%
COc1ccc(/C=N/NC(=O)c2cn(C3CC3)c3c(OC)c(N4CC5CCCNC5C4)c(F)cc3c2=O)cc1 (stereo not given)	107%
CCCCCc1ccc(S(=O)(=O)Nc2cc(-c3csc(NC(=O)CN4CCN(CCO)CC4)n3)ccc2OC)cc1	94.9%
Cn1cc(-c2nnc(N)nc2-c2c[nH]c3ccc(F)cc23)c2cc(F)ccc21	97.1%
O=C1[C@H]2Cc3c([nH]c4ccccc34)[C@@H](c3c(Cl)cccc3Cl)N2C(=O)CN1C1CCN(CC2CCCCC2)CC1	111%
CC(C)(C)n1cc(-c2ccnc(NCCCNS(=O)(=O)c3cccc(F)c3)n2)c(-c2ccc(Cl)c(O)c2)n1	98.4%
